From PubChem BioAssay
The source made the active and inactive calls.

Tests used:
Albumin (Bos taurus) = Albumin (Bos taurus) (UniProt P02769); assay: compounds binding labelled BSA control protein – biochemical, small-molecule microarray, Alexa647 label, 635/667 nm fluorescence, artefact control for SMM control protein annotation, profiling panel (AID 1118); details: BSA-A647 binding, fluorescence 635 nm, higher = more signal;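 further: score merges 667 nm emission intensity and signal-to-noise per printed compound spot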
Albumin (Bos taurus), sequence (P02769 whole entry, looked up): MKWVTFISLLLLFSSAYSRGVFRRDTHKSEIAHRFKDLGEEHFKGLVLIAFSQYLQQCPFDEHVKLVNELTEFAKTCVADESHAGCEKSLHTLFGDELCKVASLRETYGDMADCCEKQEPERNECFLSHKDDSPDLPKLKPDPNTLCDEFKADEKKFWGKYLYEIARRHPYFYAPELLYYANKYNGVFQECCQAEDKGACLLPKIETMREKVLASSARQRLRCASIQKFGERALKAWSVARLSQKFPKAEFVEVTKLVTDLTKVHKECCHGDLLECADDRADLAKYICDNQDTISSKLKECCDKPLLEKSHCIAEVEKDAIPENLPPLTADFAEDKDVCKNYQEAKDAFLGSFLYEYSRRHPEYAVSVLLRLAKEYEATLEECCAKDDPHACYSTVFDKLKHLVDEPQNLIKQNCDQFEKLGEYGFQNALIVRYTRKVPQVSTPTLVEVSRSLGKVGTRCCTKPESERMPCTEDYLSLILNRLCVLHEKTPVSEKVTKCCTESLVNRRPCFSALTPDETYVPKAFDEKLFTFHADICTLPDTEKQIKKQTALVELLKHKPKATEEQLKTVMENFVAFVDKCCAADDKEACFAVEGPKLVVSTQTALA

[1] = probe aXIP binding to arrayed compounds – biochemical, NeuroSMM set, 635/667 nm fluorescence, primary screen (AID 1119); details: small-molecule microarray, higher = more signal, called active from +8 up or from −8 down;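 further: probe is the protein aXip251-270 applied at 1 µg/mL to compound-printed slides; binding of probe to printed compounds measured as 667 nm fluorescence plus signal to noise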
[2] = probe aNOTCH3 binding on compound microarray – biochemical, small-molecule microarray, 635/667 nm fluorescence, primary screen (AID 1120); details: higher = more signal;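 further: probe is a biotin-tagged antibody raised against NOTCH3 rather than NOTCH3 protein; score merges spot fluorescence near 667 nm with spot signal to noise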
[3] = probe aNOTCH2 binding on compound microarray – biochemical, small-molecule microarray, 635/667 nm fluorescence, primary screen (AID 1121); details: higher = more signal;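 further: score merges feature fluorescence read at 667 nm with its signal to noise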
[4] = target: Carbonic anhydrase 2 (Homo sapiens) (UniProt P00918); assay: compounds binding carbonic anhydrase 2 – biochemical, small-molecule microarray, Alexa647-labelled CAII, profiling panel (AID 1122); details: CAII-A647 binding fluorescence, higher = more signal
[5] = COS7 lysate on small-molecule microarray, probe aHis, 635 nm (AID 1123); details: COS7 cell lysate, fluorescence, higher = more signal;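 further: z-score combines 667nm fluorescence intensity with signal-to-noise per printed compound spot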
[6] = probe aLAP1 signal on lysate-treated microarray – cell lysate, small-molecule microarray, COS7 lysate, primary screen (AID 1124); details: probe aLAP1, fluorescence, higher = more signal;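 further: lysate comes from COS7 cells expressing LAP1 and is applied at 0.3 µg/mL; score merges spot fluorescence near 667 nm with signal-to-noise over triplicate slides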
Sam68 (KHDRBS1) = assay: compounds binding KHDRBS1 protein – biochemical, small-molecule microarray, 635 nm fluorescence, primary screen (AID 1125); details: higher = more signal;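 further: score merges 667 nm channel intensity with signal to noise over triplicate slides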
[7] = test system: Chordin-like protein 2 (CHRDL2); assay: compounds binding chordin-like 2 – biochemical, small-molecule microarray, 635 nm fluorescence, primary screen (AID 1126); details: fluorescence 635 nm, higher = more signal;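 further: printed compound slides probed with Chrdl2 protein at 4 µg/mL for 1 h at 4 C; score merges 667 nm emission intensity with signal to noise over three replicate slides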
[8] = target: Concanavalin-A (Canavalia ensiformis) (UniProt P02866); assay: compounds binding concanavalin A lectin – biochemical, small-molecule microarray, Alexa647 label, 635 nm, artefact control for SMM control protein annotation, primary screen (AID 1127); details: ConA-A647 binding fluorescence, higher = more signal;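 further: z combines 667 nm emission intensity with signal-to-noise across three replicate slides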
Concanavalin-A (Canavalia ensiformis), sequence (P02866 whole entry, looked up): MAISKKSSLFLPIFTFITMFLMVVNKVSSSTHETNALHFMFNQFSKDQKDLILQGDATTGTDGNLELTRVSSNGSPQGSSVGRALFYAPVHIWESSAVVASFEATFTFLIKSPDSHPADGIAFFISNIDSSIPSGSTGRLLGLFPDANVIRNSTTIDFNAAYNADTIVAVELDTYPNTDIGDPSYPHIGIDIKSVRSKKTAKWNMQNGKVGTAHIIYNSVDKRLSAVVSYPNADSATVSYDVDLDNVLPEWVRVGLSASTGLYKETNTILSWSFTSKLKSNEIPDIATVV

| Structure (SMILES) | composite z-score (Albumin (Bos taurus)) | composite Z-score [1] | composite z-score [2] | composite z-score [3] | composite z-score [4] | composite z-score [5] | composite z-score [6] | composite z-score (Sam68 (KHDRBS1)) | composite z-score [7] | composite z-score [8] |
| --- | --- | --- | --- | --- | --- | --- | --- | --- | --- | --- |
| COC(=O)c1ccc(OC)c(/C=C\CC(CCc2ccccc2)OC(C)=O)c1 (stereo not given) | 0.804 | -0.376 (inactive) | -0.272 | -0.196 | 0.557 | -0.14 | 0.275 | -0.0896 | 0.204 | 0.0426 |
| COCCOC(=O)N1C(=O)[C@@]2(c3cc(C#CCC(C(=O)OC)C(=O)OC)ccc31)[C@H](C(=O)N1CCCCCCC1)[C@H]1C(=O)O[C@H](c3ccccc3)[C@H](c3ccccc3)N1[C@@H]2c1ccc(O)cc1 | -0.0345 | 0.604 (inactive) | 0.996 | 0.222 | 0.387 | 2.34 | 2.4 | 1.31 | 1.29 | 0.783 |
| O=C1OCC=C[C@H]2OC34C=CCN(CCN5CCOCC5)C(=O)[C@H]3N(CCCCCO)C(=O)[C@@H]4[C@@H]12 (stereo not given in full) | 0.485 | -0.232 (inactive) | 0.0694 | -0.117 | 0.829 | 2.03 | -0.723 | -0.229 | 0.129 | 0.476 |
| CC(C)=CCCC(C)=CC(O)C1C=CC2C(=O)N(c3ccccc3)C(=O)C2N1Nc1ccc([N+](=O)[O-])cc1 (stereo not given) | 1.01 | 0.649 (inactive) | 0.155 | -0.0697 | 0.856 | 2.77 | 0.167 | 1.35 | -1 | 1.14 |
| CCCCC(=C=CC[C@H](O)c1ccccc1OCCO)C[C@H](O)c1ccccn1 | 0.0165 | -0.452 (inactive) | 0.0311 | -0.164 | 0.557 | -0.137 | 0.271 | -0.0949 | 0.547 | 0.319 |
| CCOC(=O)C[C@H]1[C@H](OC(=O)c2ccccc2-c2ccccc2)[C@@H](NC(=O)c2ccccc2)c2cc(OCCCO)ccc2N1C(=O)Cc1ccc(OC)cc1 | -0.261 | -0.0282 (inactive) | -0.0055 | 0.669 | -0.0956 | 0.428 | 0.368 | -0.0802 | 0.0666 | 0.588 |
| C=CCC(OC(C)=O)[C@@H]1[C@@H](N(Cc2ccc(-c3cccc(C(F)(F)F)c3)o2)C(=O)c2cccc3ccccc23)c2cc(OCCCO)ccc2N1C(=O)c1ccc(-c2ccccc2)cc1 (stereo not given in full) | -0.0913 | -0.0505 (inactive) | 0.0058 | -0.053 | -0.406 | -0.647 | -0.272 | -0.407 | 0.634 | -0.402 |
| O=C1c2ccccc2C(=O)C2CC([C@H]3Oc4ccccc4S(=O)(=O)N4CCC[C@@H]34)=CCC12 (stereo not given in full) | 0.793 | 0.251 (inactive) | -0.122 | -0.117 | -0.241 | -0.296 | -0.363 | -0.557 | 0.139 | -1 |
| C[C@H]1NC(=O)C([C@@H](C)OCc2ccccc2)NC(=O)[C@@]23C(=O)N[C@@H](Cc4ccccc4)C2[C@H](C)[C@@]2(C)O[C@H]2C3/C=C/CC/C=C/CNC1=O (stereo not given in full) | 0.506 | -0.169 (inactive) | -0.0647 | -0.0131 | 0.665 | -0.308 | 0.03 | -0.389 | 0.634 | -1.38 |
| CCCC=C(CCC)[C@@H](NS(=O)(=O)c1ccccc1)c1ccc(C(F)(F)F)cc1 | 0.871 | 0.35 (inactive) | 0.23 | 0.277 | 0.578 | 2.65 | 0.17 | 1.32 | 0.24 | 1.09 |
| C=C[C@@H](O)[C@H]1CC(c2ccccc2)=NO1 | -0.596 | 0.303 (inactive) | -0.1 | -0.084 | -0.0997 | -0.322 | -0.156 | -0.542 | 0.647 | 0.334 |
| CC(C)(C)OC(=O)CC[C@]1(C(=O)N2CCCCC2)N=C(c2ccc(OCCCO)cc2)O[C@H]1c1ccccc1CN=[N+]=[N-] | 0.982 | -0.43 (inactive) | 0.516 | 0.381 | 0.801 | 2.74 | 0.762 | 1.3 | 0.388 | 1.2 |
| O=C1N(CCS(=O)(=O)c2ccccc2)Cc2ccccc2C[C@@]12COC(c1ccc(OCCCO)cc1)=N2 | -0.0401 | 0.319 (inactive) | 0.384 | -0.0651 | 0.585 | 2.55 | 0.203 | 1.32 | 0.825 | 1.17 |
| C[N+](C)(C)CCCCNC(=O)[C@H]1C[C@H]2C(=O)NCC(=O)N2[C@H]1c1ccc(O)cc1 | -1.48 | 0.586 (inactive) | 0.175 | -0.0457 | 0.568 | 1.56 | 1.01 | 0.852 | 1.39 | 1.14 |
| O=C1c2ccccc2[C@](Cc2ccccc2I)(C(=O)NC2CC2)[C@H](c2ccc(CO)cc2)N1Cc1ccccc1Cl | 0.0646 | -0.057 (inactive) | 0.265 | 0.0563 | 0.574 | 1.93 | 0.696 | 1.31 | 0.0424 | 0.997 |
| COc1ccc(C#Cc2ccc3c(c2)[C@]2(C(=O)N3)[C@H](c3ccc(OCCO)cc3)N3[C@H](c4ccccc4)[C@H](c4ccccc4)OC(=O)[C@H]3[C@@H]2C(=O)N2CCN(c3ncccn3)CC2)cc1 | 0.716 | -0.912 (inactive) | -0.156 | -0.157 | 0.39 | 0.873 | 0.324 | 0.514 | -0.233 | 1.04 |
